Shown are actives, neighbours in structure and some others; about 0.31% of the full set was active somewhere.
TRPML1 agonist – human mucolipin-1 channel agonism; activation, % (no concentration beside the values); 0.12% of 410,000 active; AID 624414; TRPML1-expressing cells, Ca2+ dye fluorescence, FDSS; Q9GZU1; in the data active means activation above about 50%; inconclusive means mostly about 30% to 49%; further: 0% is about no effect
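TRPML1-DL cells, Tet-induced overnight (~16 h, 37 degrees C), loaded 45-90 min at room temperature with Ca8 no-wash calcium dye plus quencher. FDSS fluorescence: 10 s baseline, compound pin-transfer, 110 s agonist read, then EC80 54-4 (4uM final) and 110 s antagonist read.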
TRPV1 agonist – human TRPV1 agonism. Q8NER1. TRPV1-expressing cells, Fluo-8 calcium influx, agonist mode. activation, % at 8.33 µM. 0.19% of 320,000 active; in the data active means activation above about 80%; inconclusive means between about 30% and that limit; further: 0% is about no effect
Target sequence (Q8NER1 whole entry, looked up): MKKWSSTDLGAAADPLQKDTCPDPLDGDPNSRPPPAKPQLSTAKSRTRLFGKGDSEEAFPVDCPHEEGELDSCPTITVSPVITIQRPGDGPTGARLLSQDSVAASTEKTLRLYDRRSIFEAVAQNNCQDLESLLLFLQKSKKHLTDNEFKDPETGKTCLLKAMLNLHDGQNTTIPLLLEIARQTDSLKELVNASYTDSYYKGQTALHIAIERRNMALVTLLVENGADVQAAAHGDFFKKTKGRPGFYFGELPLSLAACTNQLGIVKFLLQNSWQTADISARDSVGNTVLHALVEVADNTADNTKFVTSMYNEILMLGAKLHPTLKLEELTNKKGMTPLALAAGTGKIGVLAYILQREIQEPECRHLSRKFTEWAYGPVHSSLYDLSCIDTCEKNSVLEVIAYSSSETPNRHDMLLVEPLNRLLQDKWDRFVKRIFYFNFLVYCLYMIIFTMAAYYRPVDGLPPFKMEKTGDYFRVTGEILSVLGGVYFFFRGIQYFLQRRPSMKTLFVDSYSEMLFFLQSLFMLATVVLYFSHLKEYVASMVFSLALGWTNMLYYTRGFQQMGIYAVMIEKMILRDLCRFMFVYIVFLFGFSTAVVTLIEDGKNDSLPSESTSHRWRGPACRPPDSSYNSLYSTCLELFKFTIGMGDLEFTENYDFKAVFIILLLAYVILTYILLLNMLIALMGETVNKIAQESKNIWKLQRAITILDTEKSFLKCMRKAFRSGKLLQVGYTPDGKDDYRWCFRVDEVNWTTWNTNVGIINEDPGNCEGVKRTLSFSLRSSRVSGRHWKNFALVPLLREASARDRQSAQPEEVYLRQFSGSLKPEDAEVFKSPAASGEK
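Fluo-8 calcium influx in TRPV1-expressing cells, kinetic read (ex 480/em 520 nm). Compound added and read 3 min for agonist activity, followed by capsaicin at EC20 final and 2 min further read for enhancement.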
TRPV1 PAM – human TRPV1 potentiation | TRPV1-expressing cells, Fluo-8 calcium influx, capsaicin EC20 potentiation | potentiation, % at 8.33 µM | 0.02% of 320,000 active | AID 540277; in the data active means potentiation above about 80%; inconclusive means between about 30% and that limit; further: 0% is about no effect
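TRPV1-expressing cells were cultured overnight at 35.5C and loaded with Fluo-8 calcium dye for 40 to 90 min at room temperature. After a 10 s baseline, compound was added and calcium influx was read kinetically for 3 min (ex 480/em 520 nm).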
TRPML1 inh – blocks the human TRPML1 channel | TRPML1-inducible cells, Ca2+ dye fluorescence, FDSS; stronger effect = lower value; inhibition of EC80 agonist-evoked calcium signal | 0.02% of 390,000 active | AID 624415 | Q9GZU1 | activity change, negative = inhibition, % (concentration not given with the values); in the data active means activity change below about -50%; inconclusive means between about -30% and that limit;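 further: stimulus is agonist 54-4 at its EC80 concentration; on the % scale 0 is the no-effect control and ±100 the full control effect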
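Tet-induced TRPML1-DL cells loaded with Ca8 no-wash calcium dye were read kinetically on FDSS. Compound addition was followed by EC80 agonist 54-4 (4 uM final); inhibition was read over 110 s.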
The depositor's hits bear a star; ? = inconclusive; · = no result shown; ! = repeats disagree.

SMILES | TRPML1 agonist | TRPV1 agonist | TRPV1 PAM | TRPML1 inh
Cc1cccc(N2CCN(S(=O)(=O)c3c(C(=O)N4CCC(C)CC4)c(C)n(C)c3C)CC2)c1C | ? | · | · | 5
O=C(NCc1ccccn1)C(=O)NCc1ccccn1 | -1 | -15 | 97* | 2
O=C(C[C@H]1C(=O)N(C2CCCCC2)C[C@@H]1Cc1ccccc1)Nc1ccccc1 | 0 | 85* | 10 | -14
COc1ccc(NC(=O)c2ccc3ncsc3c2)c2ccccc12 | 1 | 88* | 3 | 10
CCCCCCCCCC[n+]1cccc2cc(Br)ccc21 | 0 | · | · | ·
O=C(CCSCc1ccc(Cl)cc1)NCc1cccnc1 | 0 | 81* | -3 | 3
Cc1cccc(Cn2nnc3ccccc32)c1O | -1 | 16 | 17 | -6
O=C(Nc1cccc(S(=O)(=O)N2CCCCC2)c1)c1ccc2ncsc2c1 | 1 | 85* | -16 | 37
Cc1ccc(NC(=O)Cn2c(=O)n(Cc3nc(-c4ccccc4)no3)c(=O)c3cc4c(cc32)OCO4)cc1C | 0 | · | · | 2
CCCCCCC[n+]1ccc(/C=C/c2c(C)[nH]c3ccccc23)c2ccccc21 | 3 | · | · | ·
CCC1(C)Cc2c(sc3nc(SC)n(-c4ccc(C)cc4)c(=O)c23)CO1 (centres undefined) | 0 | · | · | 46
CCc1ccc(NC(=O)Cn2c(=O)n(Cc3nc(-c4ccccc4)no3)c(=O)c3cc4c(cc32)OCO4)cc1 | 1 | · | · | -4
O=C1CSC(c2ccc(Cl)cc2)N1c1cccnc1 (centres undefined) | 78* | -2 | 9 | -22
N#C/C(=C/c1ccc(-c2ccc(S(N)(=O)=O)cc2)o1)c1nc2ccccc2s1 | 64* | 22 | -2 | 3
CC(C)(C)NC(=O)c1cccc(NC(=O)c2ccc3c(c2)C(=O)N(C(C)(C)C)C3=O)c1 | 2 | -5 | -3 | 10
COc1ccc(NC(=O)c2ccc(Br)c(S(=O)(=O)N3CCOCC3)c2)cc1 | -1 | 98* | -27 | -6
CCCC(=O)N(c1ccc2oc3c(c2c1)CCCC3)S(=O)(=O)c1ccc(CC)cc1 | 64* | · | · | -25
Cc1ccnc2cc(Cl)cc(Cl)c12 | 0 | · | · | ·
Cn1c(=O)c(NC2CCCCC2)c2c3c(cccc31)C(=O)c1ccccc1-2 | 100* | 89* | 15 | ?
COc1ccc(S(=O)(=O)N2CCN(c3nc(-c4cccs4)nc4ccccc34)CC2)cc1 | 1 | · | · | ·
Clc1ccc(CN(CC2CCCO2)C(c2cccs2)c2nnnn2C2CCCC2)cc1 (centres undefined) | 54* | -2 | -10 | -3
COc1ccccc1N1CCN(C(=O)c2cnn(-c3ccc(C)c(C)c3)c2C2CCN(C(=O)OC(C)(C)C)CC2)CC1 | 59* | · | · | -10
Cc1ccc(CNC(=O)CSCc2ccccc2)cc1 | 1 | ? | -7 | 1
COc1cc(/C=C/C(=O)Nc2ccc3[nH]c(=O)[nH]c3c2)cc(OC)c1OC | 0 | -14 | -1 | -5
CCCCNc1c2c3c(cccc3n(C)c1=O)C(=O)c1ccccc1-2 | 89* | ? | 2 | -15
SMILES | TRPML1 agonist | TRPV1 agonist | TRPV1 PAM | TRPML1 inh
COc1cc(CNC(=O)CCCC/C=C/C(C)C)ccc1O | 1 | 103* | -2 | -21
CC[C@@H]1CCC[C@@H](O)[C@@H](C)C(=O)O[C@H](C)[C@@H](C)C/C=C(C)/C(OC)=C\C(=O)N(C)C([C@@H](C)CC)C(=O)N(C)[C@@H](C(C)C)C(=O)N(C)[C@@H](COC)C(=O)N2CCC[C@H]2C(=O)N(C)[C@@H](C(C)C)C(=O)N2CCC[C@H]2C(=O)O1 (some centres undefined) | 51* | · | · | ·
COc1cccc2c1C(=O)/C(=C/c1ccc(N(C)C)cc1)C2 | 0 | · | · | ·
Cc1ccc(-c2cc(C3C4C=CCCC4(C)C(=O)N3Cc3ccccc3)ccc2F)cc1 (centres undefined) | 1 | · | · | 16
COc1ccc2[nH]cc(C(=O)CNc3nccs3)c2c1 | 0 | · | · | ·
Cc1cccc(-n2ncc(C(=O)N3CCN(Cc4ccccc4)CC3)c2C2CCN(C(=O)OC(C)(C)C)CC2)c1 | 51* | · | · | -15
CCCn1c(C(C)Nc2nc(-c3cc(Cl)c(N)c(Cl)c3)cs2)nc2cc(Cl)c(N3CCCCC3)cc21 (centres undefined) | -1 | 86* | 17 | -3
Cc1ccc(Nc2ncnc3c2oc2ccccc23)cc1 | 2 | 93* | -6 | -6
